# Source: PubChem BioAssay
# SIRT5 inh: blocks human SIRT5 desuccinylation of peptide; Q9NXA8; Purified SirT5, succinyl-peptide AMC, trypsin-coupled fluorescence; inhibition, % at 15 µM; 330,000 tested, 1.1% active; AID 652115; in the data active = inhibition above about 15%
# CDK5 inh: blocks human CDK5/p35 kinase activity. 330,000 tested, 0.01% active. AID 488839. Recombinant CDK5/p35, ADP-Glo luminescence, 60 min. inhibition, % at 10 µM. Q00535+Q15078;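 active = highest replicate inhibition of at least 50% and at least 75% of replicates reaching 50%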
# PglD inh: blocks C. jejuni PglD acetyltransferase activity | purified PglD enzyme, DTNB colorimetric CoA detection | inhibition, % at 12.5 µM | 360,000 tested, 0.098% active; in the data active = inhibition above about 16%, passing the limit was not always enough
# FGF22 binding: FGF22 (human) thermal shift binding | Q9HCT0 | recombinant FGF22 thermal shift, SYPRO orange fluorescence; percent of sucrose octasulfate shift, DMSO zero | activity (Tm shift, normalised), % at 9.99 µM | 340,000 tested, 1.5% active | AID 651658;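 active = mean Tm shift, scaled 0 neutral to 100 positive control, at about 1.3% or above, every replicate too, limit read from the data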
# Target sequence (Q9HCT0 whole entry, looked up): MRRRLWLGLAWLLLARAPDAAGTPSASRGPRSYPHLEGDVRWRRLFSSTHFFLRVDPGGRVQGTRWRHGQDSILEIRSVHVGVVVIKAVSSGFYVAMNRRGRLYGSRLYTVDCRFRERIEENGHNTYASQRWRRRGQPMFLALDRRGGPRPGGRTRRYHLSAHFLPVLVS
# PvdQ acylase: blocks Pseudomonas aeruginosa PvdQ acylase activity; purified PvdQ acylase, fluorescence plate reader; inhibition, % at 10 µM; 340,000 tested, 0.063% active; AID 488965; in the data active = inhibition above about 30%, passing the limit was not always enough
# dFosB activator: mouse delta FosB homodimer activation; P13346; purified delta FosB, TAMRA-CDK5 oligo fluorescence polarization; percent of positive-control signal above neutral wells; activation, % at 25 µM; 340,000 tested, 0.99% active; AID 493131;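 active = mean activation above about 17%, with every replicate also reaching it, limit read from the data, passing the limit was not always enough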
# Hits are given with their value; - = inactive; . = no result shown. Only some compounds are listed: those with a hit (about 2.8% of all), similar ones and a draw of the others.
SMILES,SIRT5 inh,CDK5 inh,PglD inh,FGF22 binding,PvdQ acylase,dFosB activator
COC(=O)C[C@H]1C[C@H]2c3cc(NS(=O)(=O)c4ccc(OC)cc4)ccc3O[C@H]2[C@@H](CO)O1,.,.,-,-,.,.
CC(=O)C1=C(O)C(=O)N(c2ccc(F)cc2)C1c1ccc(C)cc1 (stereo not drawn),-,-,-,-,-,-
C[C@H]1CN([C@@H](C)CO)C(=O)Cc2cc(NS(=O)(=O)c3ccccc3)ccc2O[C@@H]1CN(C)S(=O)(=O)c1cn(C)cn1,-,.,-,-,.,.
Cc1noc(C)c1NC(=O)Nc1ccc2c(c1)C(=O)N(C)[C@H]1CC[C@H](CC(=O)N(C)C)O[C@@H]1CO2,-,.,-,-,.,.
CCN(CC)C(=O)Cc1cn(C)c2ccccc12,-,-,-,43,-,-
CNC[C@H]1Oc2ccc(NS(=O)(=O)c3ccc(C)cc3)cc2C(=O)N([C@@H](C)CO)C[C@@H]1C,-,.,-,-,.,.
CS(=O)(=O)N1CCc2cc(S(=O)(=O)N3CCCCC3)ccc21,-,-,.,43,-,-
Cc1ccc(-c2cc(C(=O)N/N=C/c3ccco3)[nH]n2)cc1,.,-,-,.,-,-
S=C(NCC1CCCO1)NC1CCCCC1 (stereo not drawn),-,-,.,43.3,-,-
COc1ccc(-c2cnc3c(c2)C(=O)N([C@H](C)CO)C[C@H](C)[C@H](CN(C)S(=O)(=O)c2cccc(F)c2)O3)cc1,-,.,-,-,.,.
CCCCCN(C(=O)NC(=O)Nc1ccc(C)cc1C)S(C)(=O)=O,-,-,.,43,-,-
COc1ccc2c3c(n(C)c2c1)[C@H](CO)N(C(=O)C1CCC1)CC31CCN(C(=O)CN(C)C)CC1,-,.,.,-,.,.
CC=Cc1ccc2n(c1=O)C[C@@H]1[C@@H](CO)[C@H](C(=O)NC3CCC3)N(CC)[C@H]21 (mixture of isomers),-,.,-,-,.,.
O=c1[nH]c(=O)n(C2OC(CO)C(O)C(O)C2O)cc1F (stereo not drawn),-,.,.,-,.,.
CCCC1S/C(=N/N=C/c2ccco2)NC1=O (stereo not drawn),.,-,.,.,-,-
CCC(=O)Nc1ccc2c(c1)C(=O)N(C)[C@@H]1CC[C@@H](CC(=O)N3CCCCC3)O[C@@H]1CO2,-,.,-,-,.,.
Cc1ccc(C(=O)Nc2ccc(N3CCCC3)cc2)c(C)c1,-,-,.,.,-,49
CCN(Cc1ccccc1)C(=O)CSc1nncn1C,-,-,.,43.3,-,-
C[C@@H]1CN([C@@H](C)CO)C(=O)Cc2cc(NC(=O)CCN3CCOCC3)ccc2O[C@H]1CN(C)Cc1ccc(Oc2ccccc2)cc1,-,.,-,-,.,.
COc1ccccc1-c1ccc2c(c1)O[C@@H](CN(C)S(=O)(=O)c1ccc(F)cc1)[C@H](C)CN([C@@H](C)CO)S2(=O)=O,-,.,-,-,.,.
Cc1ccc(NC(=O)c2ccc(-c3nn(C)c(=O)c4ccccc34)cc2)cc1,-,-,-,.,-,-
O=C(CCN1CCCCC1)N[C@@H]1C=C[C@H](CC(=O)N2CCC(Cc3ccccc3)CC2)O[C@@H]1CO,-,.,-,-,.,.
CN1C(=O)/C(=C/c2ccc(C(=O)Nc3ccc(O)cc3C(=O)O)cc2)SC1=S,28,-,-,-,-,-
CO[C@H]1CN(C)C(=O)c2ccc(NS(=O)(=O)CC(F)(F)F)cc2OC[C@H](C)N(C)C[C@@H]1C,25,.,.,-,.,.
O=C(O)c1cc2n(n1)C(C(F)(F)F)CC(C1CC1)N2 (stereo not drawn),-,-,-,43,-,-
SMILES,SIRT5 inh,CDK5 inh,PglD inh,FGF22 binding,PvdQ acylase,dFosB activator
COc1ccc(NC(=O)Nc2cccc3c2O[C@@H](CN(C)Cc2ccc(Oc4ccccc4)cc2)[C@H](C)CN([C@@H](C)CO)C3=O)cc1,16.3,.,-,-,.,.
O=C(Nc1cc(F)ccc1F)N[C@@H]1CC[C@H](CC(=O)N2CCc3ccccc3C2)O[C@@H]1CO,-,.,-,-,.,.
C[C@H]1CN([C@@H](C)CO)C(=O)c2cc(-c3ccc(C#N)cc3)cnc2O[C@@H]1CN(C)C(=O)Nc1ccc(C(F)(F)F)cc1,19,.,-,-,.,.
CCN(CC)CC#CCC(O)(c1ccccc1)C1CCCC1 (stereo not drawn),18,-,-,-,-,-
C[C@H]1CN([C@@H](C)CO)C(=O)c2cc(NC(=O)Nc3ccc(C(F)(F)F)cc3)ccc2O[C@H]1CN(C)C(=O)NC1CCCCC1,-,.,-,-,.,.
COc1ccc(NC(=O)Nc2ccc3c(c2)C(=O)N([C@@H](C)CO)C[C@@H](C)[C@@H](CN(C)Cc2ccc(C(=O)Nc4ccccc4N)cc2)O3)cc1,16.4,.,-,-,.,.
C[C@@H]1CN([C@@H](C)CO)S(=O)(=O)c2ccc(-c3cccc(F)c3)cc2O[C@H]1CN(C)C(=O)Nc1cc(F)ccc1F,-,.,-,-,.,.
